This is an account of results in PubChem BioAssay AID1508600 (Functional Genomics Laboratory (NCATS/FGL), 2020).

Screen size: about 53,000 sequences; about 3,700 (7%) were called active.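 The calls were made as follows: active = gene knockdowns whose robust z-score for IL-1 alpha signal is at least 2 or at most -2, so actives lie on both sides; inactive = the rest.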 Shown is part of a subset that was picked to be rich in actives.

This assay can be described thus: Components of the Cytosolic LPS Sensing Pathway: Gene Identification via Genome-wide siRNA Screen.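 Also: robust z of the log signal after scaling to non-targeting control siRNA wells of the plate.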 The note with it: RAW264.7 macrophages, IL-1a HTRF, actives lie on both sides, screened at 100 nM (by protocol), cells primed 5 h with Pam3CSK4 first. The gist of the method: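 RAW264.7; siRNA 100 nM final, RNAiMAX, 48h 37 degrees C; Pam3CSK4 5 h; LipidA + TransIT-TKO 24 h; IL-1a HTRF; CellTiter-Glo viability; robust z vs negative-control median.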
A general note: In TR-FRET formats the signal depends on donor and acceptor labels being close together.
Regarding CGACUUUGGACAAAAAUUGTT against Kdm2a, the z-score is 0.638 (inactive). For GCCUCAUCGUUGCUGACUATT against Pde3b, the z-score is -2.04 (active). As for CCAAGAUACCUUUUUUGAGTT against Paox, the z-score is 0.455 (inactive).

GGCUUGAACACAAGAAAGCTT against Golim4: the z-score was -0.778 (inactive).

For GCCUGAUUCAGAGUAUAAATT against Col14a1, the z-score is -1.24 (inactive).

For the sequence CCGUCAUCACUGAUCAGUUTT against Olfr684, the z-score is 2.7 (active). For GCCCUUGAACGGAGAAUAGTT against Brk1 the value was -1.59 (inactive); for CCUAGUGUGUGCUUUUCGGTT against Akr7a5, -0.502 (inactive). Regarding GGAAAAGCAGACUUGCACCTT against Npm2, the z-score was 0.228 (inactive). Then CCCUCAUGUUUCAUUUGUGTT against Glrx3, with -0.454 (inactive); and GGGCUACACUUCUGUCUACTT against Nanos3, with -1.26 (inactive); and GUUACAAAACAUCGGUGGGTT against Vsig2, with 1.06 (inactive). For GCGGGAUUGGUCAUUCCACTT against Mrpl45 the value was 2.97 (active); for GGAAAUCAACAGCUCACAUTT against B3gnt9, -0.327 (inactive). Then GGUAGAAAAAACACAAACGTT against Ppp2r3c, with 1.43 (inactive); and GCAUUGUUUUUCUAUUCAGTT against Cfhr1, with 0.531 (inactive). Consider GCGCAAUGACGAUAAACUCTT against Sema3f, for which the z-score is 0.534 (inactive). Then GGAGAAGUUUGAAGAGAUGTT against Cct5, with -2.24 (active); and GGUACGGUAUGGAGAUCGGTT against Atpaf2, with 0.593 (inactive).

As for GGUAACAUCUCCAUCAGCCTT against Nxph3, the z-score was 0.34 (inactive). Then GGCAGAACACCUUCUUAGUTT against Dars2, with -0.425 (inactive). For GGGCCUAUGCUUACAAACGTT against Pkp3 the value was 2.37 (active); for GGAUUCACUGUUUUAUUCUTT against Fap, 0.282 (inactive); for GCCUCAAUUCCUCUACGCUTT against Sytl1, -1.34 (inactive). For GGAAGAUGUCCAAACCCGCTT against Tspan4 the value was 0.671 (inactive). Take GGAAGGACAACACUGCACCTT against Cd40: the z-score was 2.44 (active).

For GGUUGAUCGUGUCAUGUAGTT against Poc1b, the z-score was 0.0595 (inactive). Then GGCAGCUAUUGCUCUGGAATT against 5730596B20Rik, with -0.293 (inactive); and CCACCUUGUUGAGUGGCACTT against Smarcd3, with -0.177 (inactive); and GUGAAGAGGAGCAGGACUUTT against Klrc3, with 0.261 (inactive).

In the case of GGCUUUCGUUUACAACAAGTT against Naglu, the z-score is -0.414 (inactive).

As to CCCAUAAGGGUGAAAUUCGTT against Tax1bp1, the z-score was 0.444 (inactive). For GGCUAACCGAAGCCAUCCUTT against Tceal9 the value was 0.969 (inactive). Turning to GGAAAUACAGAACACAAGCTT against Plekhm3, the z-score is 2.04 (active). For the sequence GGAGUAUCGUAAUGCGGACTT against C4b, the z-score was 0.598 (inactive).

“GGAAGAAGAAAGUGUUAAATT against Ythdf2”: the z-score is -0.337 (inactive). Then CGGGCUACCAUUAUGGUGATT against Atp6ap2, with 0.382 (inactive). Then CCCUGCUAAAAUCGACCUGTT against Plekha8, with -0.912 (inactive); and GGUCCACUGAUUCUGAUAATT against Cyp4a31, with 1.79 (inactive). Then “GGGUGAGCAGUACAUUCAATT against Plekhg6”, with 2.73 (active); and GGUUCAAGUGCAUUGCUUCTT against Rab34, with 0.979 (inactive); and CGAGAUGAAUUUCUAGUAGTT against Tubgcp3, with 1.47 (inactive). In the case of GCCCAAUCAAAAAAUGGUGTT against Zyx, the z-score is -0.0505 (inactive).

On to CCAAGUAAGGACUAUAGAGTT against Gpatch2, for which the z-score is -1.02 (inactive). Turning to GGUUCUCAUCAUUUCAACUTT against Sh3bgrl, the z-score is -1.61 (inactive). Then GGAGAUCCGUCGAAUCAACTT against Anxa4, with 3.19 (active).

With GCAAGUCCUAGUGUCCUGATT against N6amt1, the z-score is -0.213 (inactive). For the sequence CCUUUAGGUACCACGAGUGTT against Large2, the z-score is -0.965 (inactive). For GCUUAGUGACCAUCUCCGUTT against Epop the value was 0.236 (inactive). For GGGCUGAUGCUUAAACAAATT against Vmn1r72 the value was -2.19 (active).

For GGAGAUCUCCAUCAUCACCTT against Usp50, the z-score is -1.52 (inactive). Then CCUAGAAAUGAUUGUUGUUTT against Ncapg2, with 1.98 (inactive). GGCUGCUAUCAUGGAAUUATT against Ppp2cb: the z-score is 0.924 (inactive). Then CCUUAAUCCAAACAAGUCUTT against Ncl, with 1.08 (inactive); and GCUUCUGUUAUGAGGCUCATT against Hif1a, with -2.52 (active); and GGUCUUUGACAGAAUAAAATT against Yipf1, with 1.94 (inactive).

For GGCCAACUUCCUUUUUAAATT against Tomm40, the z-score was -0.0619 (inactive). In the case of GGUACGGUGUUUUGGAUACTT against Fam174a, the z-score is 0.00664 (inactive).

As for GGAAAUCGAGGUUACAAGUTT against Isy1, the z-score was -2.64 (active). Then CCAUCCCGUUCACUAGAGATT against Mypn, with -1.73 (inactive); and CCGAAAAAUAUGUUUUCCGTT against Mettl4, with 2.87 (active). Then GCCCGUGUGUAAGUGCAAATT against Wfikkn2, with 2.25 (active); and CCUAGAUGACACUUGGGUGTT against Nup35, with -1.4 (inactive). For CCAGCUGUGUAACACUACCTT against Gfi1 the value was 1.08 (inactive); for GCCUAGCUGAAAACGUGUCTT against Cog4, 5.04 (active). With CCCAACUUAAAAGUACGUUTT against Hdac5, the z-score is 0.83 (inactive). Then CGAAAACAAUUACGUCUAUTT against Rfwd3, with 1.15 (inactive); and GGUUCCAUAACCUGUGUCATT against Fbxo28, with 0.272 (inactive); and CCUACCCGAUUAUUCUUACTT against C2cd2l, with 0.125 (inactive). For GGGCUAUCCUUCUGAAUUUTT against Csnk1d the value was 1.46 (inactive); for GGACCAGCUUUUCAACAUUTT against F8, 0.141 (inactive); for GGCAGAGUGCUGACUUCAUTT against Coq8a, 3.86 (active). For CCACUUCUCUAAGACAAUCTT against Acox3 the value was -0.107 (inactive); for GGUACUACAAGAGAAAAGATT against Hdhd2, -0.958 (inactive); for GGCCCAAGCUCAACACAAUTT against Aida, 2.31 (active). With GGCUUGUUUCCAAAAUAGGTT against Rflna, the z-score is 0.327 (inactive). Then CGAAUUAUGGCACCGUCAATT against P2rx7, with -0.647 (inactive). For GGUGGUCUACUUCACCGCATT against Slc6a20a the value was 0.466 (inactive); for GGUGUCAGAGGUAUUUUCATT against Bik, -0.0455 (inactive); for GGAUGUGAUUGAUAUUGAATT against Cul7, 1.63 (inactive). For “GGCUGUCUUCAUCUUAGAUTT against Copz2” the value was -2.61 (active); for GGUGGACCUGCACUUUACCTT against Fam135b, 0.67 (inactive); for AUGGAAUCCAGUAUAGAGCTT against Cep44, 0.713 (inactive). With GCUAGAUAAACUCUCUCAATT against Cxcr5, the z-score was 0.73 (inactive). Then GGACCUUGAGAAAGUAGUCTT against Ms4a10, with 0.651 (inactive).

GGUGAUACCAUCACUUUGATT against Mark2: the z-score was 0.173 (inactive). GGACCAUCUCUGAUGAACCTT against Fhdc1: the z-score is 0.439 (inactive). In the case of GCCGAGAGGGAUGUGUAUATT against Psmb1, the z-score was -2.54 (active).

Consider CCUUUUUCGAAAAAUCAGGTT against Lyst, for which the z-score is -0.39 (inactive). For GCAUGGUAUCAGGUACAUATT against Med9 the value was 2.2 (active); for GGUUAAAAGAGGUGAUUAGTT against Mtfp1, 1.9 (inactive); for CGUUUCAACAAGCUCGUGUTT against Rbmxl2, 1.02 (inactive). GGUUGAAAAUGGAAGAGUATT against Mbnl2: the z-score is -2.27 (active). Take GCUGACCACUUCAAGGUUGTT against Lgals3: the z-score is 0.468 (inactive). For GGAACUCUGUGGGUGAGAATT against Dock8 the value was -1.46 (inactive); for GCUCAGAGAUUAUGGCAUCTT against Snrnp25, 0.687 (inactive). For GCCUACAGGAGUGAGAUAATT against Arhgap33os the value was -1.36 (inactive); for GGAGCUGAUAAGAAAACUATT against Gbp2, 0.486 (inactive).

Regarding GGUAAUUGAGUUUGACGAUTT against Ptprf, the z-score is 0.585 (inactive).

Consider GGCACUGUUCUCAUCUGUGTT against Olfr736, for which the z-score is -2.41 (active). Then GCGAGAUUGGUGCAAAACUTT against Grem1, with -1.43 (inactive); and GCCUUUCAUGGAUUAACCUTT against Gsdmc, with -2.03 (active). Then GCCACUCAAAGUUCGAAGGTT against Tmem51, with -0.515 (inactive). Then GGAUUAUGCAAGUUACAUUTT against Nsf, with -0.63 (inactive); and GGACAUGAGGACUGUAUCATT against Clec4g, with -3.2 (active); and GGAAAAUGACACAGGUAUCTT against Entpd2, with -0.103 (inactive).

With CGACGCAUUGAGGCAAUCUTT against Camsap3, the z-score is -0.483 (inactive).

As to CGAUAUCUUACUUCUUUUGTT against E030011O05Rik, the z-score was 0.952 (inactive).
